The values below come from PubChem BioAssay AID1851 (National Center for Advancing Translational Sciences (NCATS), 2009).

Molecules are shown by their SMILES. In all, about 16,000 compounds went through this assay and about 5,800 (36%) were called active. Roughly 23% stayed inconclusive and do not appear here. The list shows a part of the results. Values without a mark were called inactive. Calls come from the whole dose curve; as a rule, active = well fitted curve in the direction sought with a large enough effect; inconclusive = small, poorly fitted or top-dose-only effect, or effect the other way; inactive = no such curve, though single readings can be large or run the other way.
% is set by controls: 0 for no effect and ±100 for the full control effect.

The target of this assay is Cytochrome P450 2C19 (Homo sapiens) (UniProt P33261). The assay can be described thus: Cytochrome panel assay with activity outcomes. The settings on record: recombinant CYP, pro-luciferin dealkylation, luminescence, p450-cyp2c19; series mostly up to 57.1 µM; activity, negative = inhibition: at the top concentration.
Chain of Cytochrome P450 2C19 (Homo sapiens) (P33261 whole entry, looked up): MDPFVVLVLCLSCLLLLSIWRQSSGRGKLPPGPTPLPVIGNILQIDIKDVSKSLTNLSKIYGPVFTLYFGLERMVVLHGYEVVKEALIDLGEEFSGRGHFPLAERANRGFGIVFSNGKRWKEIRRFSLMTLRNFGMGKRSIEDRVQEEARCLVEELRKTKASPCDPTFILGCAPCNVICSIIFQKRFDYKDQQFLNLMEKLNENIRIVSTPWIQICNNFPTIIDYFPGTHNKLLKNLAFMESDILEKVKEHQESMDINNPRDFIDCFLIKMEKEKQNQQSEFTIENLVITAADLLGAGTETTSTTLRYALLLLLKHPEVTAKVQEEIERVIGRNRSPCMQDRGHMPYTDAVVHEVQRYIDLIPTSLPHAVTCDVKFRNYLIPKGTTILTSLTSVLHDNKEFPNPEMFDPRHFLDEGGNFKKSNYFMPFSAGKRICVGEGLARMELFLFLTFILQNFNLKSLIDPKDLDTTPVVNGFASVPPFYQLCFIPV
As for `O=S(=O)(O)c1cc(O)c2c(O)c(N=Nc3cccc4ccccc34)c(S(=O)(=O)O)cc2c1`, the activity, negative = inhibition was -44.3% [at 11.4 µM].
For `CC(Sc1nnc(Cc2cccs2)n1C1CCCCC1)C(N)=O` (stereo unspecified), the AC50 was 39.8 µM (active).
Take `COc1ccc2cc(CCC(C)=O)ccc2c1`: the “activity, negative = inhibition” value is -42.2% [at 25.6 µM].
Same read-out and setting: next, `CC[N+](CC)(CC)CC[C@](O)(c1ccccc1)C1CCCCC1`: -27.2% [at 25.6 µM]; `CN(C)Cc1ccccc1-c1ccc2ncnc(NCc3ccccc3)c2c1`: -37.6%.
Take `COc1cc(C2C(C#N)=C(N)N(Nc3ccccc3)C3=C2C(=O)CC(C)(C)C3)ccc1OCc1ccccc1` (stereo unspecified): the AC50 is 6.31 µM (active).
As for `COc1cc(OC)nc(NC(C)=O)n1`, the “activity, negative = inhibition” value was 14.4%.
`N=C1[C@@H](O)[C@]2(I)c3ccccc3N3C(=N)[C@H](O)[C@@H]4c5ccccc5N1[C@@H]4[C@@H]32`: the AC50 is 3.16 µM (active).
In the case of `Cc1nc2cncnc2n(Cc2ccccc2)c1=O`, the AC50 is 0.158 µM (active).
For the compound `COc1ccccc1NC(=S)NCCc1ccccc1`, the half-maximal activity concentration (AC50) is 3.16 µM (active).
As to `COc1nc(OCCNC(C)=O)nc(N(C)C)n1`, the “activity, negative = inhibition” value is -15.3%.
For `Cc1cccc(-c2nsc(SCC(=O)Nc3nccs3)n2)c1`, the AC50 was 1.78 µM (active).
On the same count and under the same terms, next, `O=S(=O)(c1ccccc1)N1CCC[C@@]2(CCN(c3ccccc3)C2)C1`: 0.316 µM (active).
Turning to `O=C(CSc1ccccn1)Nc1nc2ccc(Br)cc2s1`, the AC50 was 2 µM (active).
As to `COCCNc1ccnc(-c2c(C)noc2C)n1`, the “activity, negative = inhibition” value was -17.2%.
Turning to `CCNc1ncc2ncc(=O)n(Cc3cccc(OC)c3)c2n1`, the AC50 was 2 µM (active).
Same read-out and setting: next, `CCOc1ccc(/C(O)=C2/C(=O)C(=O)N(CCCn3ccnc3)C2c2cccs2)cc1Cl` (stereo unspecified): 14.1 µM (active); `CC(C)N(C(=O)CSc1nc2ccccc2n1-c1ccccc1)C(C)C`: 7.94 µM (active); `O=C(N1CCOCC1)N1CCN(c2ccccc2)CC1`: 14.1 µM (active).
Same read-out and setting: next, `C=CCn1c(C)cc(C(=O)CN2C(=O)c3ccccc3C2=O)c1C`: 3.98 µM (active).
For the compound `Cc1ccc(C(CC(N)=O)c2ccco2)cc1` (stereo unspecified), the AC50 was 14.1 µM (active).
Consider `CCOC(=O)Cc1c(C)nc2c(C#N)c[nH]n2c1=O`, for which the “activity, negative = inhibition” value is -24.9%.
Take `N[C@@H](C(=O)O)c1ccc(P(=O)(O)O)cc1`: the AC50 is 15.8 µM (active).
For the compound `COC(=O)CSc1ncc(OC)c(OC)n1`, the “activity, negative = inhibition” value is 4.64%.
`S=C1SCN(Cc2ccccn2)CN1Cc1ccco1`: the AC50 is 2.24 µM (active).
`O=C(OCc1ccc(Cl)cc1Cl)c1cccnc1Cl`: the AC50 was 0.355 µM (active).
Turning to `O=c1nc(N2CCOCC2)ccn1-c1nc(-c2ccccc2)oc1-c1ccccc1`, the “activity, negative = inhibition” value is -22.4%.
Consider `COCCn1c(=O)c(-c2cc(F)cc(F)c2)nc2cnc(N3CCNCC3)nc21`, for which the “activity, negative = inhibition” value is -41.5%.
`CC(Oc1ccc(Cl)cc1Cl)C(=O)/C=C/N(C)C` (stereo unspecified): the AC50 was 2.82 µM (active).
For the compound `O=[N+]([O-])c1cccc(-c2nc(-c3cccs3)c(-c3cccs3)[nH]2)c1`, the concentration at half-maximal activity (AC50) is 3.16 µM (active).
Still for that read-out and setting: next, `CCn1c(SCC(=O)Nc2nc3ccc(C)cc3s2)nc2c(c1=O)SC(C)C2` (stereo unspecified): 2.82 µM (active); `CCOC(=O)c1c(C)n(C)c2ccc(OC)c(NS(=O)(=O)c3ccc(Cl)s3)c12`: 0.282 µM (active).
For `CCOC(=O)c1cnn(-c2nc(-c3cccc(F)c3)cs2)c1C(F)(F)F`, the AC50 was 2.82 µM (active).
On to `CCOC(=O)c1c2c(n3ccccc13)C(=O)c1ccccc1C2=O`, for which the activity, negative = inhibition was 0.385% [at 11.4 µM].
In the case of `CN(CC(=O)O/N=C(\N)c1ccccn1)S(=O)(=O)c1ccccc1`, the “activity, negative = inhibition” value is -28.9%.
With `O=C(O)c1ccccc1-c1ccccc1C(=O)Nc1ccccc1`, the “activity, negative = inhibition” value is -19.3%.
As to `COc1ccc(OC)c(NC(=O)C(CC(=O)O)NCc2ccco2)c1` (stereo unspecified), the “activity, negative = inhibition” value was -7.23%.
On the same count and under the same terms, next, `COc1cccc([C@H](O)Cn2cc(-c3ccc(CON=C(C)C)cc3)nn2)c1`: 6.04% [at 11.4 µM]; `O=S(=O)(O)c1ccc(N=Nc2ccc3c(S(=O)(=O)O)cccc3c2O)c2ccccc12`: -37.1% [at 11.4 µM].
Regarding `O=C(Nc1nc(-c2ccccc2)cs1)c1ccc(Br)o1`, the AC50 is 14.1 µM (active).
Same read-out and setting: the same measure for `CCOC(=O)CSc1n[nH]c(NC(=O)c2cccc(C)c2)n1`: 5.01 µM (active).
`CCOC(=O)N/N=C1/C[C@@H](O)[C@@H](O)[C@@H]2[C@@H]3C(=O)N(C(C)(C)C)C(=O)[C@H]3CC[C@H]12`: the activity, negative = inhibition was 1.59% [at 11.4 µM].
As to `CN1CCC2(CC1)CCN(C(=O)c1ccncc1)CC2`, the “activity, negative = inhibition” value was 25.7%.
As for `COc1ccc(NC(=O)N2CCC3(CC2)CCN(S(=O)(=O)c2ccccc2)CC3)cc1`, the “activity, negative = inhibition” value was -14.2%.
For the compound `CN1CCN(c2nc(-c3ccoc3)nc3ccccc23)CC1`, the “activity, negative = inhibition” value is -25.4%.
With `Cn1c2c(c(=O)n(C)c1=O)CN(CCN1CCNCC1)CN2`, the “activity, negative = inhibition” value is 10.8%.

Broadly, the AC50 is the concentration at which the activity in the assay is half-maximal.
